DT40 TDP1 no CPT – qHTS for Inhibitors of human tyrosyl-DNA phosphodiesterase 1 (TDP1): qHTS in cells in absence of CPT; DT40 Tdp1-/- hTDP1 cells, no CPT, ATP luminescence, 48 h; Potency, µM (doses to about 46.2 µM), for inactives: top-dose activity change, negative = growth inhibition, actives largely listed as inhibitors; 420,000 tested, 15% active; AID 686978, 2013; also: % is scaled to controls: 0 for no effect and ±100 for the full control effect; nearly all actives have a fitted effect of over 55% in size
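Compound effects on proliferation are scored in DT40 Tdp1-/-;hTDP1 cells in the absence of CPT. ATP levels (CellTiter-Glo luminescence) are recorded after a ≥48 hr, 37 °C incubation.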
ClpP mod – qHTS Assay for Activators of ClpP; purified B. subtilis ClpP, FRET peptide cleavage, 20 min; 340,000 tested, 1.9% active; ATP-dependent Clp protease proteolytic subunit (Bacillus subtilis (strain 168)), P80244; Potency, µM (series often up to 57.5 µM), for inactives: at the top dose activity change, negative = active; active = well fitted falling curve with a large enough effect; inconclusive = small, poorly fitted or top-dose-only effect; inactive = no such curve, though single readings can be large or run the other way; also: the source files actives as falling curves though it sought activators and does not explain the sign; nearly all actives have a fitted effect of over 65% in size
Target sequence (P80244 whole entry, looked up): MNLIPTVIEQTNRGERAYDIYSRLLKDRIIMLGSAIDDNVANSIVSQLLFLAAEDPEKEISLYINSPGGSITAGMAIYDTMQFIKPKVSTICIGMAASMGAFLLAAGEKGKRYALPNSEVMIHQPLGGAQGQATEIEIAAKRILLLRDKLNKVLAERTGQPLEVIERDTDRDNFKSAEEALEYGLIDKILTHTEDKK
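Purified B. subtilis ClpP, 10 microg/mL final in Tris/HCl pH8 with KCl, BSA, glycerol and Tween-20, cleaved an Abz/nitrotyrosine-quenched decapeptide. Fluorescence (ex 320, em 430) was read at 0 and 20 min at room temperature. Delta was normalized to 5.8 microM ADEP and DMSO/no-enzyme controls.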
TDP1 cell CPT – growth inhibition of DT40 Tdp1-/-;hTDP1 cells with camptothecin (screen for TDP1 inhibitors); Potency, µM (top dose mostly 46.2 µM), without a hit: at the highest dose activity change, negative = growth inhibition, actives largely listed as inhibitors; chicken DT40 Tdp1-/-;hTDP1 cells + 20 nM CPT, ATP luminescence, 48 h; 420,000 tested, 12% active; also: % is scaled to controls: 0 for no effect and ±100 for the full control effect; nearly all actives have a fitted effect of over 55% in size
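Chicken DT40 Tdp1-/- cells stably complemented with human TDP1 were seeded at 400 cells/well in medium containing 20 nM camptothecin, exposed to pin-transferred compounds, and grown at 37 °C for at least 48 hr. Viability was read as ATP luminescence.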
TDP1 inh – inhibitors of human tyrosyl-DNA phosphodiesterase TDP1; Q9NUW8; Potency, µM (series often up to 130 µM), for inactives: top-dose activity change, negative = inhibition, most hits filed as inhibitors; recombinant TDP1, AlphaScreen DNA substrate cleavage; 350,000 tested, 0.28% active; also: % is scaled to controls: 0 for no effect and ±100 for the full control effect; nearly all actives have a fitted effect of over 40% in size
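Recombinant E. coli-expressed Tdp1 (1 nM) preincubated with compound 15 min at RT, then 5'-biotin/3'-phosphotyrosine-FITC DNA substrate (15 nM) added for 5 min. AlphaScreen beads (10 ug/ml) added, 10 min RT; tyrosine-FITC cleavage read as signal loss.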
Active calls of the source: *; ? = inconclusive; . = no result shown; [ ] = dose if it differs, or a comment. Only some compounds are listed: those with a hit (about 17% of all), similar ones and a draw of the others. Unless noted, calls follow the shape of the dose curve; as a rule, active = well fitted curve in the direction sought with a large enough effect; inconclusive = small, poorly fitted or top-dose-only effect, or another doubt; inactive = no such curve, though single readings can be large; an effect the other way counts as inactive or inconclusive. Potency is read from the fitted curve at half-maximal effect.

SMILES	DT40 TDP1 no CPT	ClpP mod	TDP1 cell CPT	TDP1 inh
CCc1ccc(C2=CC(c3cccc(C)c3)n3c(nc4ccccc43)N2)cc1 (stereo not drawn)	2.6µM*	-2%	?	7%
Cc1cc(C)nc(/N=C(\NC(=O)C(C)(C)C)Nc2ccccc2)n1	0%	.	18%	1%
CCCCCCCCNS(=O)(=O)CCNC1CC1	-20%	2%	?	.
CN(C)c1ccc(C(=O)N2CCN(c3cc(C(F)(F)F)nc4ccccc34)CC2)cc1	?	0%	?	10%
NC(=O)CN(Cc1ccccc1)S(=O)(=O)c1ccc2c(c1)OCCO2	2%	.	13%	-2%
C[C@@]12C(=O)Nc3ccc(Br)cc3C(=O)N1[C@H]1c3cc(Cl)ccc3OC[C@@H]1[C@@H]2c1ccccc1	18µM*	-7%	?	0%
COc1ccc(C2CC(C)(c3ccc(OC)cc3)Nc3ccccc3N2)cc1 (stereo not drawn)	15µM*	0%	?	.
CSc1ccccc1NC(=O)c1noc2c1CCC2	-20%	0%	?	16µM*
C=CCSc1nc2sc3c(c2c(=O)[nH]1)CCC3	-1%	.	3%	5%
CCCC1O[C@@H]2C[C@H]3[C@@H]4CCC5=CC(=O)C=C[C@]5(C)C4[C@@H](O)C[C@]3(C)[C@]2(C(=O)CO)O1 (stereo partly drawn)	.	.	.	8%[56.1 µM]
CCc1ccc(CNC(=O)c2cc3c(=O)oc4ccc(C)cc4c3s2)cc1	?	-3%	?	-2%
O=C(CN(C(=O)c1csnn1)c1ccc2c(c1)OCCO2)NCc1ccccc1	-4%	-3%	-4%	0%
COc1ccc(N/C=C/C(=O)c2cc(OC)c(OC)c(OC)c2)cc1	1µM*	.	1µM*	.
CCCCOC(=O)C(C#N)c1nc2ccccc2nc1N1CCN(Cc2ccc3c(c2)OCO3)CC1 (stereo not drawn)	18µM*	-8%	16µM*	5%
CC(C)CC(O)C(=O)Nc1cc(C(F)(F)F)ccc1Cl (stereo not drawn)	.	.	.	-4%
CCCCc1nc2c(c3c1C[C@H](C)OC3)CN(C(=O)NCc1ccco1)CC2	.	.	.	14%[12.3 µM]
COc1cc(C=O)c(Br)cc1OCC(=O)NCCc1ccccc1	18µM*	-10%	?	8%
N#Cc1cccc(NC(=O)COC(=O)Cn2nc(-c3ccccc3)oc2=O)c1	-7%	-3%	-13%	0%
COc1ccc(C(=O)CSC#N)cc1OC	2.9µM*	.	3.3µM*	0%
Cc1ccc2[nH]nc(C(=O)N3CCCC(C(=O)c4ccc(Cl)cc4)C3)c2c1 (stereo not drawn)	16µM*	.	?	0%
CCN(CC)C(=O)c1sc(NC(=O)c2ccc(C)c([N+](=O)[O-])c2)c(C#N)c1C	21µM*	-6%	?	3%
Nc1ccccc1-c1nnc(SCc2ccccc2F)[nH]c1=O	?	0%	-5%	2%
Cc1ccc(OCC(=O)N2N=C(c3ccncc3)CC2(O)C(F)(F)F)cc1C (stereo not drawn)	21µM*	1%	?	.
Cc1nn(CCCC(=O)Nc2cccc(C(F)(F)F)c2)c(=O)c2nn(-c3ccccc3)c(C)c12	-24%	-2%	-16%	0%
COc1ccc(-c2cnnn2-c2ccc(NC(=O)/C=C/c3ccc(OC)c(OC)c3)cc2)cc1	?	?	?	5%
CCOC1=C2[C@@H](CN(S(=O)(=O)c3ccc(C)cc3)[C@H]2c2cccc3ccccc23)[C@H]2C(=O)N(C3CCCCC3)C(=O)[C@H]2C1	10µM*	-8%	13µM*	.
Cc1ccsc1C(=O)OCC(=O)NCc1ccco1	-1%	3.2µM*	-1%	4%
